Data from PubChem BioAssay (NCI).
The panel holds about 79,000 compounds, 15% with a hit somewhere; the sample as a whole holds those more often. Activity calls are given as the source filed them. Rule as the data show it: active = growth inhibition above about 70%; inactive = the rest.

What was measured:
[1] = NCI Yeast Anticancer Drug Screen. Data for the rad50 strain (AID 155);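 also: 0% = growth of vehicle-only cultures of the same strain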; conditions: S. cerevisiae rad50 strain growth inhibition; at 50.0 µM; stronger effect = higher value
Procedure, shortened: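 Yeast carrying a defined DNA repair defect were exposed to test compounds, and growth was compared with vehicle-treated controls to give percent inhibition.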

[2] = NCI Yeast Anticancer Drug Screen. Data for the mec2-1 strain (AID 157); conditions: S. cerevisiae mec2-1 strain, at 50.0 µM, stronger effect = higher value
Procedure, shortened: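 Readout is yeast growth inhibition, normalised to vehicle-treated controls, in the mec2-1 strain exposed to compound.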

[3] = NCI Yeast Anticancer Drug Screen. Data for the sgs1 mgt1 strain (AID 161);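 also: 0% = growth of cultures given vehicle only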; conditions: S. cerevisiae sgs1 mgt1 strain, at 50.0 µM, stronger effect = higher value
Procedure, shortened: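 Growth of a repair-deficient yeast mutant was monitored after compound treatment and expressed as inhibition relative to vehicle-treated cultures.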

[4] = NCI Yeast Anticancer Drug Screen. Data for the cln2 rad14 strain (AID 165);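 also: 0% = growth equal to vehicle treated cultures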; conditions: S. cerevisiae cln2 rad14 strain, at 50.0 µM, stronger effect = higher value
Procedure, shortened: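 Relative to vehicle controls, growth inhibition of compound-treated cln2 rad14 yeast was recorded.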

[5] = NCI Yeast Anticancer Drug Screen. Data for the bub3 strain (AID 167); conditions: S. cerevisiae bub3 mutant strain, at 50.0 µM, stronger effect = higher value
Procedure, shortened: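 Compounds were applied to a genetically altered yeast strain carrying a cell-cycle control defect. Growth inhibition was scored against vehicle-treated controls.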

[6] = NCI Yeast Anticancer Drug Screen. Data for the mlh1 rad18 strain (AID 175); conditions: S. cerevisiae mlh1 rad18 strain growth inhibition; at 50.0 µM; stronger effect = higher value
Procedure, shortened: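 Test agents were incubated with a yeast strain of defined genotype (DNA damage repair defect). Inhibition of growth was derived by comparison with vehicle-exposed cultures.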

Measured: growth inhibition

O=C(Nc1ccn(C2OC(CO)C(O)C2O)c(=O)n1)Nc1ccn(C2OC(CO)C(O)C2O)c(=O)n1 (configuration not stated)
inactive: [1] 22.5% | [2] -17.6% | [3] -4.95% | [4] -35.8% | [5] -1.2% | [6] 17.6%

CC(=O)OC(CCN(C)C)c1ccccc1 (configuration not stated)
inactive: [1] -1.35% | [2] -7.5% | [3] 0.6% | [4] -34.1% | [5] 24% | [6] -5.45%

ClCc1c(Cl)c(Cl)c(CCl)c(Cl)c1Cl
inactive: [1] 2.75% | [2] -10.9% | [3] 3.1% | [4] 20.6% | [5] 12.6% | [6] -10.1%

C=CCNC(=S)N1c2ccccc2NC(=O)CC1C (configuration not stated)
inactive: [1] -45.8% | [2] -9.2% | [3] -20.4% | [4] 13.4% | [5] 13.1% | [6] -15.4%

NC(=O)SCC(N)C(=O)O (configuration not stated)
inactive: [1] 0.25% | [2] -21.4% | [3] 1.55% | [4] 3.55% | [5] 4.95% | [6] 6.8%

O=C(O)c1cnc2cc3c(cc2c1Nc1cccc(Cl)c1)OCO3
inactive: [1] -2.25% | [2] -4.05% | [3] 4.45% | [4] -27.5% | [5] -8.6% | [6] -12.6%

O=C1c2cccc3cc([N+](=O)[O-])cc(c23)C(=O)N1C(Cc1ccccc1)c1ccccc1 (configuration not stated)
inactive: [1] 4.1% | [2] -6.05% | [3] 16.4% | [4] 15.1% | [5] 10.6% | [6] 19.1%

CCCCCCCCCCCCCCCCCCNC(=O)Nc1ccccc1
inactive: [1] 3.1% | [2] 7.05% | [3] -2.75% | [4] -7.65% | [5] -4.05% | [6] 15.3%

CC(C)(C)C(=O)[CH-]C(=O)C(F)(F)F.CC(C)(C)C(=O)[CH-]C(=O)C(F)(F)F.CC(C)(C)C(=O)[CH-]C(=O)C(F)(F)F.[Ru+3]
inactive: [1] 25.8% | [2] -4.65% | [3] 1.7% | [4] -1.35% | [5] 8.5% | [6] 24.4%

CCOC(OCC)C(N)C(=O)O (configuration not stated)
inactive: [1] 6% | [2] 23.7% | [3] 1.4% | [4] -19.3% | [5] 10.8% | [6] -15%

COc1cc(NC(C)CCCNC(C)C)c2nccc(C)c2c1 (configuration not stated)
inactive: [1] 17.4% | [2] 16.3% | [3] 20.9% | [4] 3.25% | [5] 11.6% | [6] 27.9%

CCOC(=O)Oc1ccc(C(CNC(C)C)OC(=O)OCC)cc1OC(=O)OCC (configuration not stated)
inactive: [1] 38.5% | [2] 2.8% | [3] 25.6% | [4] 9.65% | [5] 4.45% | [6] 32.9%

O=C(Cc1ccccc1)Nc1ccc([N+](=O)[O-])cc1Cl
inactive: [1] 4.95% | [2] 16.1% | [3] 23.4% | [4] 2.1% | [5] 6.5% | [6] 38.1%

N#CCCN(CCC#N)c1ccc(/C=C2\CC(O)(c3ccccc3)N(c3ccc(Cl)cc3)C2=O)cc1 (configuration not stated)
inactive: [1] -15.8% | [2] 0.35% | [3] -23.7% | [4] 11.3% | [5] -6.3% | [6] -22.4%

O=C1OC2c3ccccc3CC1C2CO (configuration not stated)
inactive: [1] 20.9% | [2] 4.7% | [3] 7.55% | [4] 9.25% | [5] 2% | [6] -4.45%

COC(=O)Nc1cccc(OC(=O)NC2CCCCC2)c1
inactive: [1] 12.1% | [2] 32.7% | [3] 15.1% | [4] 4.25% | [5] 33.8% | [6] 16.4%

Cc1ccc(CCOS(=O)(=O)c2ccc(C)cc2)cc1
inactive: [1] 13.5% | [2] -26.5% | [3] -1.3% | [4] 10.2% | [5] 28% | [6] 10.7%

CC1(C)N=C(N)N=C(N)N1c1ccc(CCCCc2ccccc2)cc1
inactive: [5] 50% | [6] 46.1%
active: [1] 99.6% | [2] 99.7% | [3] 99.8% | [4] 99.3%

CC(C)(C)NCC1CCCC1
inactive: [1] 0.55% | [2] -1.5% | [3] 2.4% | [4] -22.9% | [5] -11.4% | [6] -3.8%

C=C(Br)CNC(=O)Nc1ccccn1
inactive: [1] -10.2% | [2] 4.55% | [3] -3.3% | [4] -4.15% | [5] -4.85% | [6] -8.75%

c1cnc2cccnc2c1
inactive: [1] -16.1% | [2] -30.4% | [3] -14.7% | [4] -6.15% | [5] -8.6% | [6] -9.9%

COC(CC1(OC)OC(=O)C=C1N)OC (configuration not stated)
inactive: [1] -7.05% | [2] 20.1% | [3] -12.7% | [4] -28.3% | [5] 16.8% | [6] -3.05%

CCOC(=O)N1C2CC=CCC1C1(c3ccccc3)OC2(c2ccccc2)c2ccccc21
inactive: [1] -16.7% | [2] -3.95% | [3] -4.6% | [4] 5.05% | [5] -1.05% | [6] -24.1%

Oc1ccc(Cl)cc1/C=N\NC(=S)Nc1ccc2cn[nH]c2c1
inactive: [1] -2.7% | [2] 10.1% | [3] 13.9% | [4] -39.4% | [5] 20.8% | [6] 11.3%

C(=N\N1CCN(/N=C/c2cccc3ccccc23)CC1)/c1cccc2ccccc12
inactive: [1] 16.2% | [2] 6.85% | [3] 19% | [4] 18.5% | [5] -0.65% | [6] 3.4%

COc1ccc2ccccc2c1C1NC(=O)c2ccccc2N1 (configuration not stated)
inactive: [1] 13.1% | [2] -17.8% | [3] 5.75% | [4] 8.9% | [5] 12.5% | [6] 0.1%

COc1ccccc1C1C2=C(COC2=O)Oc2cc3c(cc21)OCO3 (configuration not stated)
inactive: [1] -20.8% | [2] -8.25% | [3] -29.1% | [4] 3.75% | [5] 0.4% | [6] -11.9%

CCC(C(N)C(=O)O)C(F)(F)F (configuration not stated)
inactive: [1] -19.4% | [2] -32.1% | [3] 1.4% | [4] 4.25% | [5] -22.1% | [6] -6.55%

CCOC(=O)c1ccc(NC(=O)CCCCCCCCC(=O)Nc2ccc(C(=O)OCC)cc2)cc1
inactive: [1] 7.5% | [2] -5.6% | [3] -0.85% | [4] -8.45% | [5] -2.1% | [6] -6.95%

COc1ccc2c(=O)c(-c3ccc(OC)c(OC)c3)c(C)oc2c1
inactive: [1] -0.7% | [2] -1.5% | [3] 13.1% | [4] 7.5% | [5] -31.4% | [6] -4.85%

CC1CC=CCC1(C(=O)O)C(=O)O (configuration not stated)
inactive: [1] 0.6% | [2] 10.1% | [3] -10.2% | [4] -2.05% | [5] -21.6% | [6] -24.1%

CC(O)c1ccccc1Br (configuration not stated)
inactive: [1] -9.65% | [2] -15.1% | [3] -16.2% | [4] -13.4% | [5] -36.5% | [6] -21%

CCN(CC)C(=N)N
inactive: [1] -11.6% | [2] -1.55% | [3] -27.2% | [4] -34.2% | [5] -22% | [6] -14.4%

Oc1ccc(Cl)cc1CN1CCOCC1
inactive: [1] 31.3% | [2] 11.6% | [3] 36.1% | [4] 21.5% | [5] 13.3% | [6] 34.5%

CCOC(=O)c1c2c(c(-c3ccccc3)n1C)C(=O)C(C)=C(C)C2=O
inactive: [1] -10.8% | [2] -2.4% | [3] -10.2% | [4] -28.9% | [5] 1.05% | [6] -6.65%

CCOC(=O)c1nnsc1NC(=O)Nc1ccc(Cc2ccc(NC(=O)Nc3snnc3C(=O)OCC)cc2)cc1
inactive: [1] -14.3% | [2] 8.25% | [3] 12.2% | [4] 18.3% | [5] 5.45% | [6] 10.3%

Cc1cccc(N=C(Nc2cccc(C)n2)Nc2cccc(C)n2)n1
inactive: [1] 31.3% | [2] 15.8% | [3] 35.6% | [4] 36.9% | [5] 25.9% | [6] 31.1%

NC(=O)c1ccc2c(ccc3ccccc32)c1
inactive: [1] 48.5% | [2] 4.75% | [3] 5.05% | [4] -36% | [5] -1.8% | [6] -2.75%

N#CCOS(=O)(=O)O
inactive: [1] -0.6% | [2] 0.45% | [3] -1.4% | [4] -6.7% | [5] -3.25% | [6] -1%

COc1cc(OC)c(OCc2ccccc2)c(OC)c1
inactive: [1] 12.2% | [2] 0.25% | [3] -0.25% | [4] 2.45% | [5] -2.5% | [6] -17.2%

CCC(CC)OC(=O)Nc1cccc2ccccc12
inactive: [1] -16.4% | [2] -9.65% | [3] -5.75% | [4] -55% | [5] 4.9% | [6] -14.6%

CCCCCCCCCCCCn1c2nc(=O)[nH]c(=O)c-2nc2ccccc21
inactive: [1] -3.35% | [2] 3.75% | [3] -8.15% | [4] 4.25% | [5] -0.2% | [6] -26.1%
